Experiment [1] in a line: ATG_M_61_CIS: Attagene CIS-FACTORIAL HepG2 Assay for M61 Transcription Factor (Internal Marker) (AID 2282937). Particulars: HepG2 Attagene CIS-FACTORIAL M61 internal marker reporter; actives raise or lower the signal. Summed up:
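Human liver HepG2, transient MRTU transfection (cis promoter elements), 24 h compound. Total RNA → oligo(dT) RT → PCR → FAM label → HpaI → CE. Internal background marker; bidirectional fitting, DMSO = baseline.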

Experiment [2] in a line: ATG_M_19_CIS: Attagene CIS-FACTORIAL HepG2 Assay for M19 Transcription Factor (Internal Marker) (AID 2282939). Conditions: HepG2 Attagene CIS-FACTORIAL M19 internal marker reporter; actives raise or lower the signal. A digest of the protocol:
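Readout: fluorescent reporter-transcript fragments by capillary electrophoresis after RT-PCR. Human HepG2 liver cells carried transfected MRTU constructs reporting endogenous transcription-factor activity; exposure 24 h. Gain or loss of signal fitted relative to DMSO.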

The target of experiment [3] is Hepatocyte nuclear factor 3-beta (Homo sapiens) (UniProt Q9Y261). The experiment in a line: ATG_FoxA2_CIS: Attagene CIS-FACTORIAL HepG2 Assay for human Forkhead box A2 (FOXA2) (AID 2282942). Particulars: HepG2 cis-reporter transcription factor activity, 24 h; actives raise or lower the signal. Summed up:
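Transient MRTU transfection of HepG2 liver cells; 24 h treatment; total RNA → oligo(dT) RT → PCR → FAM primer extension → HpaI cut → CE. Bidirectional fit vs DMSO.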

Experiment [4] is described as follows: ATG_FoxO_CIS: Attagene CIS-FACTORIAL HepG2 Assay for human Forkhead box O (FoxO) (AID 2282943). Particulars: HepG2 Attagene cis-reporter, FoxO element, mRNA; actives raise or lower the signal. A digest of the protocol:
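Read-out: fluorescence of 6-FAM-labelled reporter cDNA fragments resolved by capillary electrophoresis. Transiently transfected HepG2 cells were dosed for 24 h; activity fitted in both directions relative to DMSO controls.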

A short description of experiment [5]: ATG_GATA_CIS: Attagene CIS-FACTORIAL HepG2 Assay for human GATA Binding Protein (AID 2282944). Particulars: HepG2 GATA cis-element reporter, Attagene multiplex mRNA; actives raise or lower the signal. A digest of the protocol:
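Read-out: fluorescent reporter mRNA fragments resolved by capillary electrophoresis after RT-PCR. Human liver HepG2 cells carried transiently transfected cis-regulated reporter constructs; chemicals incubated 24 h; gain or loss of signal fitted relative to DMSO.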

A short description of experiment [6]: ATG_GLI_CIS: Attagene CIS-FACTORIAL HepG2 Assay for human Zinc Finger Protein GLI1 (AID 2282945). Conditions: HepG2, Attagene cis-factorial reporter mRNA, GLI element; actives raise or lower the signal. A digest of the protocol: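 Transiently transfected HepG2 cells report endogenous transcription factor activity via cis-element-driven reporter units. After 24 h compound exposure, reporter mRNA was measured by RT-PCR with capillary electrophoresis; bidirectional fitting against DMSO baseline.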

Experiment [7] has as its target Bile acid receptor (Homo sapiens) (UniProt Q96RI1). Kind of experiment: ATG_IR1_CIS: Attagene CIS-FACTORIAL HepG2 Assay for human Nuclear Receptor Subfamily 1 Group H Member 4 (NR1H4), IR1 submotif (AID 2282946). Conditions: IR1 reporter transcription, actives raise or lower the signal. Summed up:
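HepG2 cells transiently transfected with multiple cis-promoter-driven reporter units to measure endogenous transcription factor activity; 24 h exposure. Reporter mRNA read by RT-PCR, FAM labelling, HpaI digestion and capillary electrophoresis. Bidirectional fit versus DMSO.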

Experiment [8] in a line: ATG_ERE_CIS: Attagene CIS-FACTORIAL HepG2 Assay for Estrogen Response Element (ERE) (AID 2282940). Conditions: HepG2 ERE cis-reporter, Attagene RNA transcript; actives raise or lower the signal. A digest of the protocol: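 Readout: reporter mRNA induction by RT-PCR, FAM-labelled primer extension, HpaI digestion and capillary electrophoresis, 24 h after dosing transfected HepG2 cells. Endogenous transcription factors act on cis-element-regulated reporters. Gain or loss fitted against DMSO.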

The nature of experiment [9]: ATG_Ets_CIS: Attagene CIS-FACTORIAL HepG2 Assay for human Erythroblast Transformation Specific (ETS) (AID 2282941). Particulars: HepG2 ETS cis-reporter transcription; AC50: actives raise or lower the signal unless noted; outcome: actives raise or lower the signal unless noted. A digest of the protocol: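 After transient cis-reporter transfection, HepG2 cells receive test chemical for 24 h. Reporter mRNA levels, measured by RT-PCR and capillary electrophoresis fluorescence, are analysed bidirectionally relative to the DMSO baseline.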

Where “and” joins values, the source holds several entries; their conditions need not be identical. Equal values may be shown once. Where a structure was tested more than once in an assay, its records may differ in their call. Calls of active or inactive are those of the source. The calls were made as follows: active = hit-call score of the fitted dose curve at least 0.9, where 1 is the maximum; inactive = score below 0.9.

The AC50 is the concentration at which the activity in the assay is half-maximal.

Bile acid receptor (Homo sapiens), sequence (Q96RI1 whole entry, looked up): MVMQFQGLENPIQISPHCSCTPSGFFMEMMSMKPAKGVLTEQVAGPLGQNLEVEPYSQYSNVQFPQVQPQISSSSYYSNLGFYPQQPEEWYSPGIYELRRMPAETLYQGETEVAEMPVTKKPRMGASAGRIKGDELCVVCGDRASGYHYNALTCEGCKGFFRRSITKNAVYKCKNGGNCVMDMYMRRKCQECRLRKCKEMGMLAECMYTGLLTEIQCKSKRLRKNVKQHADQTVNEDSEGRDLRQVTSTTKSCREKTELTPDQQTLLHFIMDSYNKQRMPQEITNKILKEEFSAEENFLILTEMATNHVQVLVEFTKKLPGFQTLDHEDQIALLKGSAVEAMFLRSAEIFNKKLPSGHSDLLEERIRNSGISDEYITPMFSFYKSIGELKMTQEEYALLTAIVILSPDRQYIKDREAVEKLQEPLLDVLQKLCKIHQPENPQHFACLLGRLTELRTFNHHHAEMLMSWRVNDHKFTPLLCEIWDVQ
Hepatocyte nuclear factor 3-beta (Homo sapiens), sequence (Q9Y261 whole entry, looked up): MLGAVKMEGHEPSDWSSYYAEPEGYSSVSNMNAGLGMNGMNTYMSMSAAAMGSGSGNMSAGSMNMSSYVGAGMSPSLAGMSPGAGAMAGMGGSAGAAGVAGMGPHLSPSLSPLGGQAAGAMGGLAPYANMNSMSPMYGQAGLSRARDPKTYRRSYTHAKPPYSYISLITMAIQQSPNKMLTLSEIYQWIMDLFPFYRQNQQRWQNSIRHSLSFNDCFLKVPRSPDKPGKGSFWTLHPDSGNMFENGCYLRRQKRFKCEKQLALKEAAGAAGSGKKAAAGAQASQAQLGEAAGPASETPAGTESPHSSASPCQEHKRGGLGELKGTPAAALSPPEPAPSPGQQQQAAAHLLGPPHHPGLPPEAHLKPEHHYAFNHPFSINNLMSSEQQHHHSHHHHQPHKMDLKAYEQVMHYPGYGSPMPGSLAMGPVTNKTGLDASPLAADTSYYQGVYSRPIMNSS

Regarding `O=C(NO)c1ccccc1`, the result in [1], in experiment [2], in [3], in experiment [4], in experiment [5] and in [6] was inactive. The outcome in [7] was inactive. The half-maximal activity concentration (AC50) in experiment [7] is 10.8 µM (active) and 19.5 µM (active).
Regarding `CCO[Si](CCC1CCC2OC2C1)(OCC)OCC` (centres undefined), the compound was called inactive in experiment [1], in experiment [2], in experiment [8], in experiment [9], in experiment [3] and in [5]. Further, the compound was called inactive in [6] and in experiment [7].
As to `COc1cccc(O)c1`, the result in experiment [1], in experiment [8], in [9], in experiment [4], in experiment [5] and in experiment [6] was inactive. Further, the compound was called inactive in [7].
Consider `CCOC=C(C(=O)OCC)C(=O)OCC`, for which the result in experiment [1], in experiment [2], in experiment [8], in experiment [9], in experiment [4] and in experiment [5] was inactive. The result in experiment [6] and in experiment [7] was inactive.
On to `C=C(c1ccc(C(=O)O)cc1)c1cc2c(cc1C)C(C)(C)CCC2(C)C`, for which the outcome in [1], in [2], in experiment [8], in [3], in experiment [5] and in experiment [6] was inactive. The AC50 in [2] was 34.1 µM (active); in experiment [8] it was 0.0545 µM (active); in experiment [5] it was 35.6 µM (active); in experiment [6] it was 28.6 µM (active).
Turning to `O=C(c1ccccc1)c1ccccc1`, the call in experiment [1], in [9], in [3], in experiment [4], in [5] and in experiment [6] was inactive.
For `COc1cc(OC)nc(NC(=O)NS(=O)(=O)Nc2ccccc2C(=O)N(C)C)n1`, the compound was called inactive in [1], in [2], in experiment [8], in experiment [9], in experiment [3] and in experiment [4]. For the same compound, the outcome in experiment [5], in experiment [6] and in [7] was inactive.
Consider `CCCCCCCC(OC)OC`, for which the outcome in experiment [1], in experiment [2], in experiment [8], in [3], in [4] and in [5] was inactive. Also, the compound was called inactive in experiment [6] and in experiment [7].
For the compound `C=CC(=O)OCC(CO)(COCC(COC(=O)C=C)(COC(=O)C=C)COC(=O)C=C)COC(=O)C=C`, the compound was classed as inactive in experiment [1], in experiment [8], in experiment [9], in experiment [3], in experiment [5] and in experiment [6]. Besides, the call in [7] was inactive. The values for the concentration at half-maximal activity (AC50) in experiment [2] and in experiment [4] were 16.2 µM (active) and 3.66 µM (active), respectively.
On to `Cc1ccc(C)c(S(=O)(=O)O)c1`, for which the outcome in experiment [1], in [2], in experiment [9], in [3], in experiment [5] and in experiment [6] was inactive.
On to `COC(=O)C(F)(F)C(F)(F)C(F)(F)F`, for which the compound was classed as inactive in [1], in experiment [8], in [9], in [3], in [5] and in experiment [6]. Further, the outcome in experiment [7] was inactive.
On to `CC(O)COc1ccccc1` (centres undefined), for which the compound was called inactive in [1], in experiment [2], in experiment [9], in [3], in [4] and in [5]. Moreover, the outcome in experiment [6] and in experiment [7] was inactive.
For `CCCCCCCCCCCC[N+](C)(C)Cc1ccccc1`, the result in [1], in experiment [2], in [3], in experiment [4], in experiment [5] and in experiment [6] was inactive. The call in experiment [7] was inactive. Also, in experiment [6], the AC50 is 16.7 µM (active).
For the compound `Brc1cc(Br)c(Oc2c(Br)cc(Br)c(Br)c2Br)cc1Br`, the compound was called inactive in experiment [1], in [2], in experiment [8], in [9], in [3] and in experiment [4]. The result in experiment [5], in experiment [6] and in experiment [7] was inactive.
For the compound `CCc1ccccc1O`, the call in experiment [1], in [2], in experiment [8], in experiment [9], in experiment [3] and in experiment [4] was inactive. Besides, the result in experiment [5], in experiment [6] and in experiment [7] was inactive.
Turning to `Clc1ccc2c(Cl)ccnc2c1`, the compound was classed as inactive in experiment [1], in experiment [8], in [9], in [3], in [4] and in experiment [5]. Besides, the compound was classed as inactive in experiment [6] and in experiment [7].
With `NCCN`, the compound was called inactive in experiment [1], in [8], in [3], in [4], in experiment [5] and in experiment [6].

Values taken from PubChem BioAssay (EPA / NIEHS).
